Pf growth 48h: Primary qHTS for delayed death inhibitors of the malarial parasite plastid, 48 hour incubation. AID 504832, 2011. P. falciparum luciferase growth in erythrocytes, 48 h. Potency, µM (titrated, usually from 28.7 µM), for inactives: at the highest dose activity change, negative = inhibition, usual class: inhibitors. hit rate 5.9% among 310,000; note: potency is the fitted concentration of half-maximal effect; % is set by controls: 0 for no effect and ±100 for the full control effect
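Parasite viability was followed by luminescence of a genomically integrated firefly luciferase. Cultures held 0.1% parasitemia at 2% hematocrit (final), incubated under 5% CO2 at 37 C.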
NS1 function inh: qHTS Assay for Inhibitors of Influenza NS1 Protein Function | AID 2326, 2010 | hit rate 0.4% among 270,000 | Potency, µM (doses to about 46.1 µM), for inactives: top-dose activity, positive = more growth; calls by dose curve; note: potency is the fitted concentration of half-maximal effect; actives are rising curves; nearly all actives have a fitted effect of over 50% in size
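Compounds were scored for reversing the slow growth caused by influenza A NS1 in S. cerevisiae, measured by optical density at 600 nm. Assay medium contained 2% galactose at pH 6.0; NS1-free yeast of the same strain were the positive control.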
Cycloheximide cs: Cycloheximide Counterscreen for Small Molecule Inhibitors of Shiga Toxin. cell reporter, cycloheximide protein synthesis inhibition counterscreen. AID 2314, 2010. hit rate 12% among 300,000. max response, %; in the data active = max response mostly above about 13%, no sharp cut-off; inactive = mostly below about 14%; note: read at 38.3 µM for the half of the compounds with a filed dose; 0% is about no effect
Pf growth 96h: Primary qHTS for delayed death inhibitors of the malarial parasite plastid, 96 hour incubation | P. falciparum luciferase reporter growth, 96 h | Potency, µM (series often up to 28.7 µM), inactives show at the highest dose activity change, negative = inhibition, most hits filed as inhibitors | hit rate 6.9% among 320,000 | AID 504834, 2011; note: potency is the fitted concentration of half-maximal effect; % is set by controls: 0 for no effect and ±100 for the full control effect
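Two parasite generations (96 h, 37 C, 5% CO2) of compound exposure in infected erythrocytes (0.05% parasitemia, 2% hematocrit). Luciferase-reporter P. falciparum; decreased luminescence indicates inhibited growth, aimed at apicoplast-acting delayed death.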
Giardia FBPA inh: qHTS Assay for Inhibitors of Fructose-1,6-bisphosphate Aldolase from Giardia Lamblia; A8B2U2; purified Giardia FBPA; AID 2451, 2010; hit rate 0.71% among 290,000; Potency, µM (series often up to 59.6 µM), without a hit: at the highest dose activity, negative = inhibition, hits mostly inhibitors; note: potency is the fitted concentration of half-maximal effect; % is set by controls: 0 for no effect and ±100 for the full control effect; nearly all actives have a fitted effect of over 55% in size
Target sequence (A8B2U2 whole entry, looked up): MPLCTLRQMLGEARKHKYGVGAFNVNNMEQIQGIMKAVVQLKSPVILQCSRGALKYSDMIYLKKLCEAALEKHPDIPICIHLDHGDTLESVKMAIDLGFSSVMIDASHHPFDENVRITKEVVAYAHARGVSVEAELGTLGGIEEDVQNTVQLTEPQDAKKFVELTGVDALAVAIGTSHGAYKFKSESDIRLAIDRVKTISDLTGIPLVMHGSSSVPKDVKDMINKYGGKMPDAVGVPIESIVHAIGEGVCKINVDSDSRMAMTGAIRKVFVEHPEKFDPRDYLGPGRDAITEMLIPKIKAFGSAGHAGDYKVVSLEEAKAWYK
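40 nM FBPA preincubated 10 min at RT with compound (up to 57.5 uM final), then substrate plus GAPDH/TPI/NAD/arsenate coupling and diaphorase/resazurin added. Fluorescence read after 20 min at RT, 525/598 nm.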
Shiga toxin inh: A qHTS for Small Molecule Inhibitors of Shiga Toxin; AID 2315, 2010; inhibition, % at 38.7 µM; hit rate 9.2% among 290,000; Vero cells, Shiga toxin protein synthesis inhibition reporter; in the data active = inhibition mostly above about 28%, no sharp cut-off; inactive = mostly below about 43%; note: 0% is about no effect
* = called active by the depositor; ? = inconclusive; . = not tested or not shown; [ ] = another dose, or the depositor's remark. Compounds with a hit are over-represented: about 21% of the library has one in this group of screens. Unless noted, calls come from the whole dose curve; as a rule, active = well fitted curve in the direction sought with a large enough effect; inconclusive = small, poorly fitted or top-dose-only effect, or another doubt; inactive = no such curve, though single readings can be large; an effect the other way counts as inactive or inconclusive.

SMILES	Pf growth 48h	NS1 function inh	Cycloheximide cs	Pf growth 96h	Giardia FBPA inh	Shiga toxin inh
Cc1ccc(NCC(=O)N/N=C\c2ccc([N+](=O)[O-])o2)cc1	?	-14%	1	5.2µM*	-7%	-5
Cc1ccc(NC(=O)Cn2cnc3c(cnn3C(C)(C)C)c2=O)cc1	-7%	-8%	10	?	0%	-7
Nc1nc(SCc2ccccc2[N+](=O)[O-])c2[nH]cnc2n1	.	0%	.	.	.	.
COc1ccc(-n2c(C)c(C(C)=O)c3cc(OC(C)=O)ccc32)cc1	104%	4%	-3	-26%	8%	-22
CCC(Oc1ccccc1OC)C(=O)Nc1ccc2c(c1)OCO2 (stereo not drawn)	-9%	1%	15	31%	-3%	16
O=C(CNC(=O)c1cccc(-n2cnnn2)c1)Nc1ccc(F)c(F)c1	-3%	.	.	6%	.	.
CCNc1nc(OC)nc(Oc2ccc(=O)n(-c3ccccc3)n2)n1	0.93µM*	3%	7	0%[5.75 µM]	5%	5
COc1ncc2nc(-c3cn(C)c4ccccc34)c(=O)n(CCC#N)c2n1	.	.	.	.	-19%	.
O=C(CC(=O)N/N=C/c1c(Cl)cccc1Cl)NCc1cccnc1	10%	2%	1	?	.	-34
CCN(CC(=O)Nc1c(F)cccc1F)C(=O)CCN1C(=O)C2CCCCC2C1=O (stereo not drawn)	?	.	.	31%	.	.
CCOC(=O)c1ccc(NC(=O)COc2ccc(S(=O)(=O)NC(C)CC)cc2)cc1 (stereo not drawn)	?	-15%	5	10µM*	-1%	-10
CCCCCCN(C(=O)CCCCCN1C(=O)NC(c2ccc3ccccc3c2)C(C(=O)OCc2ccccc2)=C1C)C(C(=O)NCCCC)c1ccc(OCC(=O)OC)c(C(=O)OC)c1 (stereo not drawn)	.	.	.	.	0%	.
N/C(=N\OC(=O)c1csnn1)c1ccc(C(F)(F)F)cc1	88%	0%	40*	66%	0%	72*
Cc1ccnc(NC(=S)NC(=O)/C=C/c2ccco2)c1	136%	-13%	70*	30%	?	138*
C=CCOc1ccc(C2C(C#N)=C(N)N(Nc3ccccc3)C3=C2C(=O)CCC3)cc1OC (stereo not drawn)	8.3µM*	10%	-3	4.7µM*	-11%	-13
Cc1cc(C)nc(SCC(=O)c2ccc(F)c(C)c2)n1	?	-17%	11*	-11%	-12%	22
CN1C(=O)CS/C1=N\NC(=O)COc1cccc2cccnc12	17%	3%	-2	-2%	-8%	-5
Cc1ccc(S(=O)(=O)N2CCCCC2)cc1NC(=O)C1CCCO1 (stereo not drawn)	-8%	-2%	-3	-4%	1%	-6
O=C(Cc1ccc([N+](=O)[O-])cc1)NCc1cccnc1	31%	12%	0	-11%	2%	-4
Cc1cc(C)cc(N(CC(=O)NCc2ccc(F)cc2)C(=O)CCC(=O)Nc2ccccn2)c1	13µM*	?	-1	-3%	2%	-15
CCCC(=O)Nc1ccccc1Sc1ncnc2scc(-c3ccccc3)c12	4.7µM*	6%	-2	18%	6%	1
Cc1cccc(/C=N/NC(=O)c2cccc(NC(=O)c3ccccc3)c2)n1	-4%	3%	14*	26%	-14%	27
CC(CC(=O)Nc1ccc(Cl)c([N+](=O)[O-])c1)c1ccccc1 (stereo not drawn)	0%	-103%	-2	-26%	0%	-12
CC1CCN(C(=O)c2ccc3c(c2NCCO)C(=O)c2ccccc2C3=O)CC1	?	1%	3	.	-6%	-4
C/C(=N/NC(=O)c1ccoc1C)C12CC3CC(CC(C3)C1)C2	96%	7%	39*	.	-5%	5
CCOc1ccc(OCCn2nnc3ccccc3c2=O)cc1	354%	.	37*	116%	2%	59*
COc1cccc(C=Nc2cccc3c(=O)[nH][nH]c(=O)c23)c1O	2%	.	24*	?	1%	60*
COCc1cc(C)nc(SCC(=O)Nc2nc(C)cs2)c1C#N	41%	-10%	24*	?	-1%	49
COc1ccc(OCC(=O)N2CCN(c3nnc(-c4ccccc4)c4ccccc34)CC2)cc1	?	-87%	1	1.9µM*	7%	-4

Screening data deposited in PubChem by National Center for Advancing Translational Sciences (NCATS).
